The results in this text go back to PubChem BioAssay AID504725 (Broad Institute, 2011).

Results with a measured potency or affinity are listed apart. The source made the active and inactive calls. No rule for the calls is given here.

This assay deals with KSHV LANA C-terminal domain (residues 932-1162) binding to LBS DNA (UniProt O40947). The experiment in a line: inhibitors of C-LANA binding to LBS DNA, dose response, biochemical, fluorescence polarization, cherry-picked samples (AID 504725). The following applies: MBP-C-LANA / FAM-LBS DNA fluorescence polarization, percent change from plate compound-well median; series mostly up to 35 µM. A general note: Polarisation of emitted light reports the rotation of a fluorescent probe.
`COC(=O)C1=COC(C)C2CN3CCc4c([nH]c5ccccc45)C3CC12` (stereo not drawn): the result was inactive.
Take `COc1cc(SC)ccc1C(=O)OCC(=O)N1CCN(C(C)=O)CC1`: the result was inactive.
For the compound `C=C1c2cccc(O)c2C(O)=C2C(=O)[C@]3(O)C(O)=C(C(N)=O)C(=O)[C@@H](N(C)C)[C@@H]3[C@@H](O)[C@H]12`, the result was inactive.
Consider `CSc1nc(SC(C)C(=O)O)c2c3c(sc2n1)COC(C)(C)C3` (stereo not drawn), for which the call was inactive.
Take `COc1cccc(NC(=O)N(CCN(C)C)C(C)c2cccnc2)c1` (stereo not drawn): the outcome was inactive.
For `Oc1[nH]c2ccccc2c1N=Nc1ccccc1F` the value was “inactive”; for `Cc1ccsc1/C=N/NC(=O)Cc1ccc(Cl)cc1`, “inactive”.
On to `COc1cc(NC(=O)c2ccc(CNc3c(N4CCCC4)c(=O)c3=O)cc2)cc(OC)c1OC`, for which the result was inactive.
For `CC(C(=O)Nc1ccccc1)N1C(=O)c2ccccc2C1=O` (stereo not drawn) the value was “inactive”.
For `COc1ccc(Cl)cc1C(=O)NNC(=O)c1cc2ccccc2o1` the value was “inactive”; for `COc1ccc(CNC(=O)C2CCC(CNC(=O)[C@@H]3Cc4ccccc4CN3)CC2)cc1` (stereo partly drawn), “inactive”.
For `CNC(=S)Nc1cccc(C(=O)OC)c1` the value was “inactive”; for `O=C(Nc1ccc(Br)cn1)c1cccc2ccccc12`, “inactive”.
Regarding `COC(=O)C1CCN(C(=O)COC(=O)Cc2c[nH]c3ccccc23)CC1`, the call was inactive.
`CCOC(=O)CN1NC2(CCCCCC2)NC1=S`: the result was inactive.
With `O=[N+]([O-])c1cc(-n2cnnn2)ccc1N1CCC(Cc2ccccc2)CC1`, the outcome was inactive.
In the case of `CCN(CC)S(=O)(=O)N1CCN(S(=O)(=O)N2CCOCC2)CC1`, the compound was classed as inactive.
As for `COc1ccc(/C=C/C(=O)NC(=S)Nc2ccc(S(N)(=O)=O)cc2)cc1`, the result was inactive.
For `NC(=O)C1=NOC(CNc2ncc(C(F)(F)F)cc2Cl)C1` (stereo not drawn) the value was “inactive”; for `COc1ccc(C2c3ccc(O)cc3Oc3ncn(CCCO)c(=N)c32)cc1OC` (stereo not drawn), “inactive”.
Turning to `O=C(c1coc(=O)c(Br)c1)N1CCCc2ccccc21`, the result was inactive.
For `O=C(/C=C/c1ccco1)Nc1ccccc1C(=O)Nc1cccc(C(=O)O)c1` the value was “inactive”.
In the case of `COC(=O)c1ccccc1OCC(=O)N1CCN(c2ccc(Cl)cc2)CC1`, the compound was classed as inactive.
For `COc1ccc(C(=O)c2ccsc2N)cc1` the value was “inactive”; for `C=CC[C@@H](CC(=O)N(CCO)Cc1ccccc1)C(=O)NC[C@H](OC(=O)[C@@H](CC=C)CC(=O)OC(C)(C)C)c1ccccc1`, “inactive”; for `NC(=O)C1(N2CCCCC2)CCN(Cc2ccc(Br)cc2)CC1`, “inactive”.
For the compound `CCn1c(=O)c(C(=O)NCCN2CCCCC2)c(O)c2ccccc21`, the outcome was inactive.
For `CCn1c(CN2CCCCC2)nc2cc(S(=O)(=O)N3CCCCC3)ccc21`, the compound was classed as inactive.
`CC(C)N(C(=S)Nc1cccnc1)c1ccccc1`: the compound was classed as inactive.
For `COc1ccc(OC)c(NC(=O)c2nnn(Cc3ccc(Br)cc3F)c2N)c1`, the outcome was inactive.
As to `CCCCN(C(=O)C(C)Oc1ccc(Br)cc1)c1c(N)n(CC(C)C)c(=O)[nH]c1=O` (stereo not drawn), the call was inactive.
Consider `O=C(NC1CCCCC1)c1cc([N+](=O)[O-])ccc1N1CCOCC1`, for which the compound was classed as inactive.
Turning to `Cc1cc2nc(SCCN3CCOCC3)[nH]c2cc1C`, the compound was classed as inactive.
For the compound `COc1cccc(OC)c1C(=O)Nc1cc(C)on1`, the outcome was inactive.
For `COc1ccc(-c2n[nH]c(=S)n2-c2ccc(C)cc2)cc1` the value was “inactive”; for `O=C(O)c1cccc(-n2cccc2/C=C/[N+](=O)[O-])c1`, “inactive”.
For the compound `CN(C)c1ccc(/C=C/C(=O)c2ccc(O)cc2)cc1[N+](=O)[O-]`, the compound was called inactive.
With `O=C(Cn1ncc(N2CCCC2)c(Cl)c1=O)c1ccc(Cl)cc1`, the compound was called inactive.
